A short description of test [1]: qHTS assay for small molecule disruptors of the mitochondrial membrane potential - cell viability (AID 720634; calls by dose curve; further: nearly all actives have a fitted effect of over 20% in size; further: potency means the concentration at half of the fitted maximal effect). Put shortly: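 Cells: HepG2, 2,000/well, attached overnight. Compound 1 hr, 37 C/5% CO2. +m-MPI dye, +CellTiter-Glo 30 min RT. Readout: luminescence (ATP).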
(In general: In qHTS, concentration-response curves come from the screen itself.)

Test [2] is described as follows: qHTS assay to identify small molecule antagonists of the glucocorticoid receptor (GR) signaling pathway - cell viability counter screen (AID 720693). Further: nearly all actives have a fitted effect of over 55% in size. Further: potency means the concentration at half of the fitted maximal effect.
A short description of test [3]: qHTS assay for identifying genotoxic compounds that show differential cytotoxicity against isogenic chicken DT40 cell lines with known DNA damage response pathways - Rad54/Ku70 mutant cell line (AID 743015). Further: nearly all actives have a fitted effect of over 60% in size. Further: potency means the concentration at half of the fitted maximal effect.
The subject of test [4] is thyroid hormone receptor (rat, GH3 cells). Nature of the test: qHTS assay to identify small molecule agonists of the thyroid receptor (TR) signaling pathway (AID 743066; calls by dose curve).
Test [5] in a line: qHTS assay to identify small molecule antagonists of the estrogen receptor alpha (ER-alpha) signaling pathway - cell viability counter screen (AID 743074; calls by dose curve;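 further: HEK293 cells carrying ER-alpha-UAS-bla reporter stimulated with 17beta-estradiol; nearly all actives have a fitted effect of over 45% in size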; further: potency means the concentration at half of the fitted maximal effect).
Test [6] can be described thus: qHTS assay to identify small molecule that activate the aryl hydrocarbon receptor (AhR) signaling pathway - cell viability counter screen (AID 743086). Further: nearly all actives have a fitted effect of over 45% in size. Further: potency means the concentration at half of the fitted maximal effect. A digest of the protocol:
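HepG2-AhR-luc (HG2L7.5c1) cells, 4000/well, were preincubated 5 h at 37C, exposed to compound in qHTS format for 24 hr at 37C, then given CellTiter-Fluor for 30 min; viability was read as fluorescence in the reporter wells.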

The target of test [7] is Peroxisome proliferator-activated receptor gamma (Homo sapiens) (UniProt P37231). Kind of test: qHTS assay to identify small molecule agonists of the peroxisome proliferator-activated receptor gamma (PPARg) signaling pathway (AID 743094; active means well fitted activation curve with a large enough effect in the signal ratio in the repeat runs, not every such curve was filed as active; the % refers to the signal ratio). Put shortly: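 Beta-lactamase FRET fluorescence was the read-out after a 1 h room-temperature substrate step, following 17 h compound treatment at 37C of HEK293H cells expressing a UAS-driven bla reporter responsive to PPARg.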

Test [8] can be described thus: qHTS assay for small molecule agonists of the antioxidant response element (ARE) signaling pathway - cell viability counter screen (AID 743203; calls by dose curve; further: potency means the concentration at half of the fitted maximal effect; nearly all actives have a fitted effect of over 55% in size). A digest of the protocol: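 HepG2 cells carrying ARE-driven beta-lactamase; 2,000 cells/well; 5 hrs plating; compound pinned from DMSO; 16 hrs 37C/5% CO2; CellTiter-Glo added; 30 min RT; luminescence.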
The nature of test [9]: qHTS assay for small molecule activators of the heat shock response signaling pathway - cell viability counter screen (AID 743209). Further: nearly all actives have a fitted effect of over 50% in size. Further: potency means the concentration at half of the fitted maximal effect. Put shortly: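 Luminescence from CellTiter-Glo, added after the beta-lactamase FRET read, gave the viability signal. Cells were HSE-bla HeLa treated with DMSO-dissolved compounds for 5 h at 37 C following overnight plating.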
The target in test [10] is Peroxisome proliferator-activated receptor delta (Homo sapiens) (UniProt Q03181). Kind of test: qHTS assay to identify small molecule agonists of the peroxisome proliferator-activated receptor delta (PPARd) signaling pathway (AID 743212; calls by dose curve;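 further: HEK293H cells with PPARd UAS beta-lactamase reporter GeneBLAzer system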). Put shortly:
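A PPARd-bla HEK293H line with beta-lactamase under an Upstream Activator Sequence is treated with compounds at 37 C. Substrate loading for 2 h at room temperature precedes the fluorescence measurement.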

Test [11] is described as follows: qHTS assay to identify small molecule antagonists of the peroxisome proliferator-activated receptor delta (PPARd) signaling pathway - cell viability counter screen (AID 743213). Further: nearly all actives have a fitted effect of over 50% in size. Further: potency means the concentration at half of the fitted maximal effect. A digest of the protocol: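 PPARd-bla HEK293H cells were treated with compounds plus agonist L165041 (300 nM final) for 17 h at 37 C. Viability was then read in the same wells by CellTiter-Glo luminescence after 30 min at room temperature.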

Test [12] is described as follows: qHTS assay to identify small molecule agonists of the farnesoid-X-receptor (FXR) signaling pathway - cell viability counter screen (AID 743218). Further: nearly all actives have a fitted effect of over 45% in size. Further: potency means the concentration at half of the fitted maximal effect. A digest of the protocol:
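HEK 293T FXR-bla cells; 5 h pre-incubation, 16 h compound exposure at 37 C; LiveBLAzer substrate 2 h RT, then CellTiter-Glo 30 min RT, luminescence.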

The target of test [13] is Vitamin D3 receptor (Homo sapiens) (UniProt P11473). Kind of test: qHTS assay to identify small molecule agonists of the vitamin D receptor (VDR) signaling pathway (AID 743222; calls by dose curve). A digest of the protocol:
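VDR-bla cells, 2,000/well; 4 h preincubation 37C; cpd (DMSO) 16 h; LiveBLAzer B/G substrate 2 h RT; fluorescence intensity read.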

Test [14] is described as follows: qHTS assay to identify small molecule agonists of the vitamin D receptor (VDR) signaling pathway - cell viability counter screen (AID 743224). Further: potency means the concentration at half of the fitted maximal effect; nearly all actives have a fitted effect of over 50% in size. Put shortly:
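Luminescence from CellTiter-Glo, read after 30 min at room temperature, reports viability of VDR-bla cells treated with compounds for 16 h at 37C in the wells used for the beta-lactamase FRET read.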

Test [15] is described as follows: qHTS assay to identify small molecule antagonists of the vitamin D receptor (VDR) signaling pathway - cell viability counter screen (AID 743225). Further: nearly all actives have a fitted effect of over 50% in size. Further: potency means the concentration at half of the fitted maximal effect. A digest of the protocol: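 Cytotoxicity toward the VDR-bla HEK 293T line was scored by ATP-based CellTiter-Glo luminescence, read in the wells already used for the beta-lactamase readout after 16 h compound treatment under 3 nM 1-alpha,25-dihydroxyvitamin D3 stimulation.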

Test [16] addresses Glucocorticoid receptor (Homo sapiens) (UniProt P04150). Nature of the test: qHTS assay to identify small molecule agonists of the glucocorticoid receptor (GR) signaling pathway (AID 720691; active means well fitted activation curve with a large enough effect in the signal ratio in the repeat runs, not every such curve was filed as active; the % refers to the signal ratio). Put shortly: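 Fluorescence intensity from LiveBLAzer B/G FRET substrate (2 h, room temperature) reports beta-lactamase expression driven by the glucocorticoid response element in GR-bla HeLa cells after 18 h compound exposure at 37 C.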

The target is the same in test [17]. Kind of test: qHTS assay to identify small molecule antagonists of the glucocorticoid receptor (GR) signaling pathway (AID 720692; active means well fitted inhibition curve with a large enough effect in the signal ratio in the repeat runs, not every such curve was filed as active; the % refers to the signal ratio; further: potency means the concentration at half of the fitted maximal effect). Put shortly:
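HeLa GR-bla cells; cmpd + dex 5 nM final, 18 h 37 C; LiveBLAzer B/G FRET substrate 2 h RT; fluorescence intensity read. Antagonist mode, qHTS.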

Test [18] in a line: qHTS assay to identify small molecule antagonists of the peroxisome proliferator-activated receptor gamma (PPARg) signaling pathway - cell viability counter screen (AID 743194). Further: potency means the concentration at half of the fitted maximal effect; nearly all actives have a fitted effect of over 55% in size. The note with it: Potency: co-treated with 50 nM rosiglitazone unless noted. A digest of the protocol:
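PPARg-UAS-bla HEK293H cells were plated, rested 5 h at 37 C, then treated with compounds plus rosiglitazone (50 nM final) for 17 h at 37 C; viability was then read by CellTiter-Glo luminescence after 30 min at room temperature.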

Test [19] in a line: qHTS assay to identify small molecule antagonists of the androgen receptor (AR) signaling pathway - cell viability counter screen (AID 743033; further: nearly all actives have a fitted effect of over 45% in size; further: potency means the concentration at half of the fitted maximal effect).
Test [20] is described as follows: qHTS assay to identify small molecule antagonists of the estrogen receptor alpha (ER-alpha) signaling pathway using the BG1 cell line (AID 743080; calls by dose curve;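 further: BG1 cells stimulated with 17beta-estradiol alongside compound; nearly all actives have a fitted effect of over 25% in size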; further: potency means the concentration at half of the fitted maximal effect). Put shortly: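 BG1-Luc-4E2 cells (endogenous full-length ER-alpha, stable 4×ERE-luciferase) were starved 5 days in phenol-red-free medium with 10% charcoal-stripped FBS, plated 24 h, then given compound plus 17beta-estradiol for 21.5 h at 37 C; ONE-Glo luminescence read after 30 min.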

Data on eight molecules can be found in PubChem BioAssay (Tox21).

Values joined by “and” are separate entries in the source; they are usually repeats but may differ in a detail not shown here. Identical values can stand only once. Records with an inconclusive call do not appear. More than one record can exist for a structure, and the calls need not agree. Active and inactive are the calls of the source. Unless noted, the call rests on the fitted dose curve; in most records, active means well fitted curve in the direction sought with a large enough effect in the repeat runs; inconclusive means weak or mixed curves; inactive means no such curve, though single readings can be large; an effect the other way counts as inactive or inconclusive.

Glucocorticoid receptor (Homo sapiens), sequence (P04150 whole entry, looked up): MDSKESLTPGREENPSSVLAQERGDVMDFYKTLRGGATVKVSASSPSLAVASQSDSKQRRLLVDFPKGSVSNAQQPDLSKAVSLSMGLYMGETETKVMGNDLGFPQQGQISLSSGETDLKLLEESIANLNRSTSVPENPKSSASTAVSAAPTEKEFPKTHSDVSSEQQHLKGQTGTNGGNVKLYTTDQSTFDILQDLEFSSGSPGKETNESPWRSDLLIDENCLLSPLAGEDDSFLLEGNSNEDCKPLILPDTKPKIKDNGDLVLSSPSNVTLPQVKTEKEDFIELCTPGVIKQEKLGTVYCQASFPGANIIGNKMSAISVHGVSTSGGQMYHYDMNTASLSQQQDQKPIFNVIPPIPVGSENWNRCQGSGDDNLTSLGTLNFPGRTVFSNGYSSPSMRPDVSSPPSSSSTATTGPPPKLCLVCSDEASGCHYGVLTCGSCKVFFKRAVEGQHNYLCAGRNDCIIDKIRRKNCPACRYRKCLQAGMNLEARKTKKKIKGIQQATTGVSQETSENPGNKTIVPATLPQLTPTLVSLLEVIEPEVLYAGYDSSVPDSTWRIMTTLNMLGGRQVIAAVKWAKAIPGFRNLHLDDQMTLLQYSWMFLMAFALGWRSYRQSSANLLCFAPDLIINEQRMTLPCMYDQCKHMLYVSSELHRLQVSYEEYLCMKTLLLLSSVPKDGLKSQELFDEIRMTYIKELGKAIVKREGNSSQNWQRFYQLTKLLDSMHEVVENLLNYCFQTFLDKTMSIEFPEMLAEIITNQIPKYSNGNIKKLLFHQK
Peroxisome proliferator-activated receptor delta (Homo sapiens), sequence (Q03181 whole entry, looked up): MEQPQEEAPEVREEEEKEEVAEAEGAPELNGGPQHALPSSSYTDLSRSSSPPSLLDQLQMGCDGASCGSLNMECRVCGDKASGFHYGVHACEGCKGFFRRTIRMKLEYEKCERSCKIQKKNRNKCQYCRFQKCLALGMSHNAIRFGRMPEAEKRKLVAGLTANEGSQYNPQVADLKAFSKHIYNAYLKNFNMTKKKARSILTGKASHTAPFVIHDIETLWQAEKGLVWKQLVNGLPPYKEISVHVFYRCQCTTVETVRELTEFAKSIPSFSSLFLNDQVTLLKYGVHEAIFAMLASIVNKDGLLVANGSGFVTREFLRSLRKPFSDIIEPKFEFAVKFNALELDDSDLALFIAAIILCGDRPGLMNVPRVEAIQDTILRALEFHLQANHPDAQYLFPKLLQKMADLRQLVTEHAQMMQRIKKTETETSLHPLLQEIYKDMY
Peroxisome proliferator-activated receptor gamma (Homo sapiens), sequence (P37231 whole entry, looked up): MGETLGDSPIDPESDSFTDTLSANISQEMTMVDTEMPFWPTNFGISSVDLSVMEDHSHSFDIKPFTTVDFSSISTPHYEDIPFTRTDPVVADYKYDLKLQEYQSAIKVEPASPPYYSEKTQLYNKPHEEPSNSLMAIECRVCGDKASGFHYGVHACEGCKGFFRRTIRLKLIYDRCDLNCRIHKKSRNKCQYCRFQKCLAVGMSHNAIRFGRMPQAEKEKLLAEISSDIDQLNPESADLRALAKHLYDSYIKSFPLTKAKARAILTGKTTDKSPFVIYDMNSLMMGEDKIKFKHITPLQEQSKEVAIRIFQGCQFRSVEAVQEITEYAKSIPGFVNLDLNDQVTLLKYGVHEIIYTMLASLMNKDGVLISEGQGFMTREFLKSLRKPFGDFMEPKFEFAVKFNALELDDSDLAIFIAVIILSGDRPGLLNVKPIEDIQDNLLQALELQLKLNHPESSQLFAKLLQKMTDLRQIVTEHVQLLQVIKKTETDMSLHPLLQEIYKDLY
Vitamin D3 receptor (Homo sapiens), sequence (P11473 whole entry, looked up): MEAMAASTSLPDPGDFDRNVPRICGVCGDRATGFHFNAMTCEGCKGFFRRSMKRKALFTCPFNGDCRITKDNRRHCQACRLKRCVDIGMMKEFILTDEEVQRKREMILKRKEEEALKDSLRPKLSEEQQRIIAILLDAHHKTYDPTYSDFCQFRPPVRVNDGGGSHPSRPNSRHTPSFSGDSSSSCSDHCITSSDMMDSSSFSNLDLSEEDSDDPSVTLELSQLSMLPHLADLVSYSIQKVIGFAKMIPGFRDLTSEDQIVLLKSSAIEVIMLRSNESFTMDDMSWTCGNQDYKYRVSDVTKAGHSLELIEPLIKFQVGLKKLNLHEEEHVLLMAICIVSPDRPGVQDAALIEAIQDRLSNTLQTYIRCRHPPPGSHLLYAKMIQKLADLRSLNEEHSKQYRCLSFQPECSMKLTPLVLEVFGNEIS

For `CCOC(=O)C(O)(c1ccc(Cl)cc1)c1ccc(Cl)cc1`, the Potency in test [1] is 30.9 µM (active); in [2], 17.6 µM (active); in [3], 3.9 µM (active) and 17.2 µM (active); in test [5], 24.8 µM (active) and inactive; in [6] it was 61.8 µM (active) and inactive; in test [8], 24.6 µM (active). The Potency was 7.84 µM (active) and inactive in test [9]; 22.1 µM (active) in test [11]; 24.8 µM (active) and inactive in test [12]; 7.84 µM (active) and 43.6 µM (active) in [14]; 11.1 µM (active) and 38.9 µM (active) in test [15]. For the same molecule, the Potency entry in [4] and in test [7] was “inactive” each time. Moreover, the result in test [10] and in test [13] was inactive.

For the molecule `c1ccc2c(c1)Sc1ccccc1N2CC1CN2CCC1CC2` (stereo not given), the Potency entry in test [1], in [16] and in test [2] was “inactive” in each case. Moreover, the Potency in test [17] is 21.3 µM (active); in [3], 8.41 µM (active); in [5] it was 21.3 µM (active); in [18], 26.6 µM (active); in [8], 13.3 µM (active); in test [11] it was 9.44 µM (active). The Potency in test [12] was 10.6 µM (active); in [14] it was 21.1 µM (active); in test [15], 21.3 µM (active).

For the molecule `OCC(c1ccc(Cl)cc1)c1ccc(Cl)cc1`, the Potency in [19] is 43.6 µM (active); in test [20] it was 68.6 µM (active); in [15] it was 54.9 µM (active). The Potency entry in [5], in [6], in [7], in test [9] and in [12] was “inactive” throughout. For the same molecule, the call in test [13] was inactive.

As to `O=C1C(I)=CC(=C(c2cc(I)c(O)c(I)c2)c2ccccc2C(=O)O)C=C1I`, the Potency result in test [1], in test [3], in test [19], in test [4], in [5] and in test [20] was “inactive” throughout. Besides, the Potency result in test [6], in test [11], in [12] and in test [15] was “inactive” in each case. In addition, the Potency in test [17] is 16.9 µM (active) and 8.49 µM (active). Besides, the outcome in test [10] and in test [13] was inactive.

As to `ClC1=C(Cl)[C@]2(Cl)[C@@H]3[C@@H](Cl)[C@H]4O[C@H]4[C@@H]3C1(Cl)C2(Cl)Cl`, the Potency result in test [1], in [19], in test [5], in test [20], in [6] and in test [7] was “inactive” throughout. For the same molecule, the Potency entry in test [11] was “inactive”. In [18], the Potency was 43.6 µM (active). Moreover, the molecule was classed as inactive in test [10] and in [13].

For the molecule `Nc1ccc([N+](=O)[O-])cc1`, the Potency entry in test [16] and in test [4] was “inactive” in each case. For the same molecule, the Potency in test [3] was 14.1 µM (active). For the same molecule, the result in test [13] was inactive.

In the case of `Cc1nnc2n1-c1sc(CCc3ccc(CC(C)C)cc3)cc1C(c1ccccc1Cl)=NC2C` (stereo not given), the Potency result in test [1], in [19] and in test [6] was “inactive” each time. The Potency in test [2] is 23.9 µM (active); in test [3] it was 13.3 µM (active); in test [18], 29.8 µM [setting not given] (active); in test [9], 29.8 µM (active); in test [12] it was 33.5 µM (active); in test [15] it was 23.9 µM (active).

In the case of `Cc1ccc(N(SC(F)(Cl)Cl)S(=O)(=O)N(C)C)cc1`, in test [2], the Potency result was “inactive”. Moreover, the Potency in [3] is 0.137 µM (active); in test [19], 3.47 µM (active); in [18] it was 7.76 µM (active); in [8], 7.7 µM (active); in test [11], 13.8 µM (active); in test [12], 13.8 µM (active). The Potency in [14] is 7.76 µM (active).
